{"source": "PubChem BioAssay AID449762", "about": "(Southern Research Specialized Biocontainment Screening …, 2010)", "note": "Among all 330,000 compounds or so, about 1,900 (0.58%) were called active. Roughly 4% stayed inconclusive and do not appear here. Rule as the data show it: inconclusive = inhibition above about 70% without an active follow-up result; inactive = below that. A selection follows. Results with a measured potency or affinity are listed apart.", "data": [{"experiment": "M. tuberculosis growth inhibition, HTS (AID 449762);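 also: bacterial growth assessed after seven days of incubation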", "details": "M. tuberculosis H37Rv growth inhibition, 7H9 media; at 25 µM; active compounds read high", "values": [{"smiles": "C=CCNC(=S)NNC(=O)CCC(O)COCCC(C)C", "note": "(configuration not stated)", "inhibition": "1.2% (inactive)"}, {"smiles": "CCOC(=O)N1CCC(NC(=O)c2cc(COc3ccccc3SC)on2)CC1", "inhibition": "1.54% (inactive)"}, {"smiles": "COc1cc(/C=C2/C(=O)N(c3ccc(C)c(C)c3)N=C2C)cc([N+](=O)[O-])c1O", "inhibition": "-4.94% (inactive)"}, {"smiles": "CC1=NN(c2cccc(C(=O)O)c2)C(=O)/C1=C\\C=C\\c1ccco1", "inhibition": "-4.32% (inactive)"}, {"smiles": "Cc1nn(C)c(C)c1CNC(=O)Nc1cccc(Cl)c1C", "inhibition": "-2.03% (inactive)"}, {"smiles": "Cc1ccc([N+](=O)[O-])c(NC2OC(CO)C(O)C2O)c1", "note": "(configuration not stated)", "inhibition": "-2.66% (inactive)"}, {"smiles": "COc1ccc(C2CC(c3ccc(Br)cc3)=NN2C(=O)c2cccnc2)cc1", "note": "(configuration not stated)", "inhibition": "47.5% (inactive)"}, {"smiles": "N#CCc1nc2ccc(S(=O)(=O)N3CCOCC3)cc2s1", "inhibition": "-0.38% (inactive)"}, {"smiles": "Cc1ccccc1CN1CCCN(Cc2ccc(Cl)cc2)S1(=O)=O", "inhibition": "2.25% (inactive)"}, {"smiles": "CCOC(=O)c1c(NC(C)=O)sc2c1CCC(C=O)=C2Sc1ccccc1", "inhibition": "6.72% (inactive)"}, {"smiles": "CCOC(=O)c1c(NC(=O)CCCC(=O)O)sc2c1CCC2", "inhibition": "1.76% (inactive)"}, {"smiles": "COc1cccc(Cn2c(=O)ccc3ccccc32)c1", "inhibition": "7.74% (inactive)"}, {"smiles": "Cc1ccc(C(=O)Nc2ccc(Oc3cccc(C(F)(F)F)c3)nc2)cc1", "inhibition": "3.4% (inactive)"}, {"smiles": "O=C(Nc1ccc(Oc2cccc(C(F)(F)F)c2)nc1)c1ccccc1", "inhibition": "14% (inactive)"}, {"smiles": "O=C1CN=CN=CN1c1ccc(Cl)cc1Cl", "inhibition": "10.8% (inactive)"}, {"smiles": "CCOC(=O)N1CCN(C(=O)C2CCC(=O)N(CCCc3ccccc3)C2)CC1", "note": "(configuration not stated)", "inhibition": "-4.71% (inactive)"}, {"smiles": "Cc1cc(CC(C)C)n(-c2nc3ccccc3c(=O)n2OCc2ccccc2)n1", "inhibition": "58.9% (inactive)"}, {"smiles": "Cc1cc(C)n(-c2nc3ccccc3c(=O)n2OCC(N)=O)n1", "inhibition": "13.1% (inactive)"}, {"smiles": "Cc1ccc(S(=O)(=O)NCC(=O)N(CC(=O)NCC2CCCO2)c2ccc(Cl)cc2)cc1", "note": "(configuration not stated)", "inhibition": "-3.29% (inactive)"}, {"smiles": "COc1ccc(C(=O)NNC(=O)CSc2nc3c(c(=O)n(C)c(=O)n3C)n2C)cc1", "inhibition": "1.02% (inactive)"}, {"smiles": "O=C(Nc1ccc(C(F)(F)F)cc1)c1ccccc1", "inhibition": "0.07% (inactive)"}, {"smiles": "COc1cc(NC(=O)C[n+]2ccc(C(=O)c3ccccc3)cc2)cc(OC)c1", "inhibition": "-7.81% (inactive)"}, {"smiles": "C[C@@H](CN1C(=O)C(=O)NC[C@@H]1Cc1ccc(O)cc1)NC(=O)Cc1ccccc1", "inhibition": "-2.19% (inactive)"}, {"smiles": "Cn1cccc1-c1cc(C(=O)N/N=C/c2ccc(F)cc2)[nH]n1", "inhibition": "-3.95% (inactive)"}, {"smiles": "Cc1sc2ncnc(N(C)Cc3ccco3)c2c1C", "inhibition": "-1.32% (inactive)"}, {"smiles": "CN(Cc1ccco1)c1ncnc2ccc(-c3ccoc3)cc12", "inhibition": "17.5% (inactive)"}, {"smiles": "C=CCOc1ccc(C2CC(C)=NN2c2ccccc2)cc1", "note": "(configuration not stated)", "inhibition": "3.55% (inactive)"}, {"smiles": "CCOC(=O)C1=NN(c2ccccc2)C(c2ccccc2)CC1=O", "note": "(configuration not stated)", "inhibition": "12.7% (inactive)"}, {"smiles": "O=C1c2ccccc2C(=O)N1c1ccc(Cl)cc1", "inhibition": "-5.93% (inactive)"}, {"smiles": "Cc1ccc(N2C(=O)C3C(c4ccccc4)(C2=O)C3(c2ccccc2)c2ccccc2)cc1", "note": "(configuration not stated)", "inhibition": "20.2% (inactive)"}, {"smiles": "O=c1c(Br)c(NCc2ccccc2)cnn1-c1ccc(F)cc1", "inhibition": "-5.73% (inactive)"}, {"smiles": "O=C(O)c1ccc(Sc2nnnn2-c2ccccc2)c([N+](=O)[O-])c1", "inhibition": "3.58% (inactive)"}, {"smiles": "Cn1nnnc1Sc1ccc(C(=O)O)cc1[N+](=O)[O-]", "inhibition": "2.4% (inactive)"}, {"smiles": "COc1ccc(C(=O)c2ccc(N3CCN(C4CC(=O)NC4=O)CC3)cc2)cc1F", "note": "(configuration not stated)", "inhibition": "0.26% (inactive)"}, {"smiles": "Cc1nc(Sc2ccccc2)c(C#N)c(C)c1[N+](=O)[O-]", "inhibition": "3.11% (inactive)"}, {"smiles": "Nc1ncnc(Sc2ccccc2)c1[N+](=O)[O-]", "inhibition": "-0.35% (inactive)"}, {"smiles": "C=CCNC(=O)COc1cc(C)cc(C)c1C", "inhibition": "-2.5% (inactive)"}, {"smiles": "CCOc1ccc(CCNC(=O)Cn2c(=O)c3cccn3c3cccnc32)cc1", "inhibition": "-8.95% (inactive)"}, {"smiles": "Cn1cnc([N+](=O)[O-])c1Sc1ccccc1", "inhibition": "-3.64% (inactive)"}, {"smiles": "Cc1ccc(Sc2c([N+](=O)[O-])ncn2C)cc1", "inhibition": "-9.59% (inactive)"}, {"smiles": "Cc1cc(OC(=O)C(c2ccccc2)c2ccccc2)c([N+](=O)[O-])c(=O)[nH]1", "inhibition": "1.27% (inactive)"}, {"smiles": "CC1=NN2C(=N)/C(=C\\c3cc(C)n(-c4ccccc4)c3C)C(=O)N=C2S1", "inhibition": "-0.68% (inactive)"}, {"smiles": "NC(=O)CSc1n[nH]c(=O)n1CCc1ccccc1", "inhibition": "-5.89% (inactive)"}, {"smiles": "O=c1ccsn1Cc1ccccc1", "inhibition": "2.59% (inactive)"}, {"smiles": "CCCCCCN1Cc2ccccc2C1", "inhibition": "3.68% (inactive)"}, {"smiles": "Cc1ccc(OCCCCNC(C)c2ccccc2)c(C)c1", "note": "(configuration not stated)", "inhibition": "7.81% (inactive)"}, {"smiles": "c1ccc(CCNCCCOc2cccc3ccccc23)cc1", "inhibition": "40.1% (inactive)"}, {"smiles": "C#CCNC(=O)C1=C[C@H](c2ccc3c(c2)OCO3)C[C@H](OCc2ccc(CO)cc2)O1", "inhibition": "6.55% (inactive)"}, {"smiles": "COc1ccccc1N1CCN(CC(=O)Nc2nc(C)c(C(=O)N(C)C)s2)CC1", "inhibition": "0.78% (inactive)"}, {"smiles": "Nc1nc(-c2cc3ccccc3o2)cs1", "inhibition": "27.5% (inactive)"}, {"smiles": "CN1CCN(c2nc(-c3cc4ccccc4o3)cs2)CC1", "inhibition": "1.67% (inactive)"}, {"smiles": "COc1ccc2[nH]c(C)c(CCN(Cc3cccs3)C(=S)Nc3ccccc3)c2c1", "inhibition": "-7.77% (inactive)"}, {"smiles": "CCCCn1cnc2c1c(=O)n(CC(=O)c1cc(C)n(C)c1C)c(=O)n2CC(C)C", "inhibition": "5.57% (inactive)"}, {"smiles": "Cc1ccc(CN2CCN(Cc3ccc4c(c3)OCCO4)CC2CCO)cc1", "note": "(configuration not stated)", "inhibition": "-5.47% (inactive)"}, {"smiles": "O=C(c1nc2ccccc2[nH]1)c1ccccc1[N+](=O)[O-]", "inhibition": "13% (inactive)"}, {"smiles": "CN(c1ccccc1)c1nc(-n2ccnc2)nc(-n2ccnc2)n1", "inhibition": "5.05% (inactive)"}, {"smiles": "c1ccc(N(c2ccccc2)c2nc(-n3ccnc3)nc(-n3ccnc3)n2)cc1", "inhibition": "-9.38% (inactive)"}, {"smiles": "CCCCNc1nc(-c2ccccc2)nc(-n2ccnc2)n1", "inhibition": "10% (inactive)"}, {"smiles": "COc1nc(N(c2ccccc2)c2ccccc2)nc(-n2ccnc2)n1", "inhibition": "34.2% (inactive)"}, {"smiles": "COC(=O)c1ccc(C2c3c(oc4ccc(F)cc4c3=O)C(=O)N2CCO)cc1", "note": "(configuration not stated)", "inhibition": "-6.43% (inactive)"}, {"smiles": "COc1ccccc1NC(=O)c1ccc2nsnc2c1", "inhibition": "5.74% (inactive)"}, {"smiles": "CCN1C(=O)C(CC(=O)NCCc2ccccc2)N(NC(=O)c2cccnc2)C1=S", "note": "(configuration not stated)", "inhibition": "12% (inactive)"}]}]}
